From PubChem BioAssay AID651958 (The Scripps Research Institute Molecular Screening Center, 2012) come the findings set out here.

The campaign covered roughly 370,000 compounds. About 2,000 (0.54%) were called active. The list comes from a sample in which actives are over-represented; it also holds similar structures and randomly drawn compounds. Values without a mark were called inactive. Cut-off read from the data, not from the text of the source: active = inhibition above about 30%; inactive = the rest.

The subject of this test is Crimean-Congo hemorrhagic fever virus L polyprotein viral ovarian tumor (vOTU) protease domain. The test can be described thus: CCHFV vOTU protease inhibitors, primary screen, biochemical, Pep-AMC substrate, fluorescence (AID 651958). Note: 0% = vehicle wells with enzyme and 100% = no enzyme wells. Conditions: at 11.5 µM, stronger effect = higher value.
Regarding `CCN(C[C@H]1N[C@@](CC)(C(=O)OC)[C@H]2C(=O)N(Cc3ccccc3)C(=O)[C@@H]12)S(=O)(=O)c1ccccc1`, the inhibition (in general, the drop in the measured response relative to a control, in per cent) is 6.5%. In the case of `CCc1cccc(C)c1N(C(=O)Cn1c(CO)nc2ccccc21)C(C)COC` (stereo not drawn), the inhibition was 6.13%. The value for `O=S1(=O)CC(N2CCN(CCO)CC2)CN1Cc1cn(Cc2ccc(Cl)cc2)nn1` (stereo not drawn) was -2.07%; that for `Cn1c(=NC(=O)c2cnccn2)sc2ccccc21` was 36.4% (active). Turning to `N#CC1=C(N)Oc2c(c(=O)oc3ccccc23)C1c1ccccc1OC(=O)c1cccs1` (stereo not drawn), the inhibition is 2.95%.

Take `COC(=O)c1ccc(CN2C(=O)[C@]3(OCCC=C[C@H]3C)c3c(Br)cccc32)cc1`: the inhibition is 10.2%. `CCOc1cc(NC(=O)CCl)c(OCC)cc1NC(C)=O`: the inhibition was 11.3%. The value for `CC1CCCN(S(=O)(=O)c2ccc(N(C(=O)c3cnccn3)C(C(=O)NC3CCCCC3)c3cccs3)cc2)C1` (stereo not drawn) was 3.18%; that for `CCC(C)(C)NC(=O)C(c1ccc(O)cc1)N(Cc1ccco1)C(=O)CCC(=O)Nc1ccccn1` (stereo not drawn) was 0.91%. For `CC(C)NC(=O)C1(C)CCCCN1Cc1cccc(C(F)(F)F)c1` (stereo not drawn), the inhibition was 0.49%. The value for `Cn1c(=NC(=O)c2ccco2)sc2cccc(F)c21` was 5.27%. `[2H]C(CCOS(N)(=O)=O)c1ccccc1` (stereo not drawn): the inhibition is -9.88%. As to `Cc1cccc(N(C(=O)c2sc(C)nc2C)C(C(=O)NCC2CCCO2)c2ccccc2)c1` (stereo not drawn), the inhibition is -8.32%. For `COc1ccc2c(c1)c(=Cc1ccc(N(C)C)cc1)c1cc(-c3ccccc3)[n+](C)n12`, the inhibition is 55.6% (active). With `CC(C)(C)OC(=O)NC(Cc1ccccc1)C(=O)NC(CSC1CCCCO1)C(=O)NN` (stereo not drawn), the inhibition is -4.89%. As for `CN(C)C(=O)c1ccc2c(c1)C1C3CCC(C3)C1C(c1ccccc1)N2` (stereo not drawn), the inhibition was 5.37%.

`CCCNC(=S)N1CCC(NC(=O)C23CC4CC(CC(C4)C2)C3)CC1`: the inhibition is -4.34%. The value for `CCOCCc1c(O)[nH]c(=S)[nH]c1=O` was 5.12%. `COc1ccc(CCC(C)N2CCc3ccccc3C2)cc1` (stereo not drawn): the inhibition is 2.02%. Take `COCCNC(=O)Nc1ccc2nc(-c3ccco3)c(-c3ccco3)nc2c1`: the inhibition is 36% (active). The value for `Cc1ccnc(NS(=O)(=O)c2ccc(NC(=O)c3oc4ccccc4c3C)cc2)n1` was 29.9% (active); that for `Cc1ccnc(NS(=O)(=O)c2ccc(NC(=O)c3oc4ccc(F)cc4c3C)cc2)n1` was -2.26%.

In the case of `CN(C)c1ccc(NC(=O)CSc2n[nH]c(-c3ccco3)n2)cc1`, the inhibition is 4.49%. In the case of `Cc1cc(OCCN2CCCC2)cc(C(C)C)c1`, the inhibition is -8.52%. As for `Cc1nnc(SC(C)C(=O)Nc2ccc(S(=O)(=O)NC3CCCCC3)cc2)s1` (stereo not drawn), the inhibition is 31.6% (active). Turning to `O=C(CNCc1ccco1)Nc1cc(S(=O)(=O)N2CCOCC2)ccc1N1CCCC1`, the inhibition was -3.18%.

`O=C(Oc1ccccc1C(=S)N1CCCCC1)c1cc([N+](=O)[O-])cc([N+](=O)[O-])c1`: the inhibition was -1.38%. Regarding `CCc1ccc2c(c1)NC(=O)C2(C)Cc1ccc(OC(F)(F)F)cc1` (stereo not drawn), the inhibition was 31.4% (active).

On to `Oc1c(CN2CCN(c3ccc(F)cc3)CC2)cc(Cl)c2cccnc12`, for which the inhibition is 31.6% (active). With `CCOC(=O)[C@H]1[C@H]2COc3ccccc3[C@@H]2N2C(=O)CN(Cc3ccccc3)C(=O)[C@@]12C`, the inhibition was -6.74%.

`O=C(Cn1cnc2c(OCc3ccccc3)ncnc21)NCc1nc2ccccc2[nH]1`: the inhibition is -9.89%. The result for `CCCCOCCCNC(=O)C[C@@H]1C[C@@]2(C(=O)OCC)CCCC=C2N(CCC2=CCCCC2)C1=O` reads 15.7%; that for `O=C(NC1CCCCC1)N1CCc2[nH]c3ccccc3c2C1`, 58.5% (active). Consider `Cn1cccc1C(=O)NC(=O)COC(=O)Cc1coc2ccc3ccccc3c12`, for which the inhibition was 5.02%. As for `CCCS(=O)(=O)NC(=O)C1(C)CCN(C(=O)c2sccc2C)C1` (stereo not drawn), the inhibition is 47.1% (active). Take `COc1ccc2c(c1)[C@@]13CCCCC1[C@@H](C2)NCC3` (stereo partly drawn): the inhibition is -1.34%.

Regarding `CCc1ccc(C2C(C#N)=C(N)N(N(C)C)C3=C2C(=O)CCC3)s1` (stereo not drawn), the inhibition is 1.4%. `O=C(COC(=O)Cc1c[nH]c2ccccc12)NCCc1ccccc1`: the inhibition was -6.33%. The value for `O=C(CSc1nnc2c(n1)[nH]c1ccccc12)NC1CCCCC1` was -13%; that for `Cc1ccc(CSc2nc3[nH]ncc3c(=O)[nH]2)cc1` was -0.35%; that for `O=C(NCc1ccc(F)cc1)c1cc(C2CCCCN2C(=O)C2CCCCC2)on1` (stereo not drawn) was 33.5% (active). As to `C=CCC[C@H](CCCCC)OC(=O)/C=C/[C@H](O)[C@@H](O)C[C@@H](O)CC=C`, the inhibition is 18.2%.

As for `Cc1ccc(C)c(NC(=O)c2cc(-c3cc(C)cc(C)c3O)n[nH]2)c1`, the inhibition was -1.49%. For the molecule `COc1ccc(C2c3[nH]c4ccccc4c3C[C@H]3C(=O)N(CC(C)C)CC(=O)N23)c(OC)c1` (stereo partly drawn), the inhibition is -0.95%. The value for `O=C(Cn1cc(C(F)(F)F)ccc1=O)Nc1ccc2c(c1)OCCO2` was 8.6%; that for `COc1ccc(NC(=O)CNC(=O)Cn2ccc3ccccc3c2=O)c(OC)c1` was -6.81%; that for `Clc1ccc(CSc2nnc([C@@H]3CCCN3)o2)cc1` was 2.88%.

In the case of `O=C(CCl)NNc1cccc(Cl)n1`, the inhibition is 2.47%. With `CCOC(=O)N(C)c1c(CC)nc2c(OCc3ccccc3C(=O)OC)cccn12`, the inhibition was 15.9%.

For the molecule `CCC(C(=O)NCc1cccnc1)n1nc(C)c2sc3ccccc3c2c1=O` (stereo not drawn), the inhibition is -2%. Consider `COc1ccccc1N(CC(=O)Nc1ccc(C)cc1Cl)S(=O)(=O)c1cccs1`, for which the inhibition was 1.37%. Turning to `CN(Cc1c(F)cccc1Cl)C(=O)COC(=O)Cn1cnc2ccccc2c1=O`, the inhibition is -6.54%. `O=C(O)c1ccccc1/C=N/Nc1ccc(S(=O)(=O)Nc2ccc(Cl)cc2)cc1[N+](=O)[O-]`: the inhibition was 31.2% (active).

On to `N#C/C(=C\c1ccccc1)c1n[nH]c(Cn2cncn2)n1`, for which the inhibition is 4.11%. Regarding `CCOc1cc(S(=O)(=O)NC2CC(C)(C)NC(C)(C)C2)ccc1F`, the inhibition is 13.1%. The result for `COc1ccc(C(N)c2csc(NC(=O)Nc3cccc(C(F)(F)F)c3)n2)cc1` (stereo not drawn) reads 36.4% (active); that for `CCOC(=O)N1CCC(C(N)=O)CC1`, 8.61%. Consider `COCCn1c(=O)[nH]c(=O)c2cc(C(=O)c3cc(OC)ccc3O)cnc21`, for which the inhibition was 16.3%.
